Screens deposited in PubChem by Broad Institute.
This is a sample that favours compounds with a hit; in the whole collection about 2.8% have one here.
SIRT5 block = SIRT5 desuccinylase inhibitors, primary screen, biochemical, fluorescence imaging, single point, set 5. NAD-dependent protein deacylase sirtuin-5, mitochondrial (Homo sapiens), Q9NXA8. Purified SirT5, succinyl-peptide AMC, trypsin-coupled fluorescence. inhibition, % at 15 µM. 330,000 tested, 1.1% active; in the data active = inhibition above about 15%
FGF22 binding-1 = binders of human FGF22 protein, primary screen, FGF22 synaptogenesis inhibitor project, biophysical, thermal shift, single point; recombinant FGF22 thermal shift, SYPRO orange fluorescence; percent of sucrose octasulfate shift, DMSO zero; activity (Tm shift, normalised), % at 9.99 µM; 340,000 tested, 1.5% active; AID 651658, 2012;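 active = mean Tm shift, scaled 0 neutral to 100 positive control, at about 1.3% or above, every replicate too, limit read from the data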
Target sequence (Q9HCT0 whole entry, looked up): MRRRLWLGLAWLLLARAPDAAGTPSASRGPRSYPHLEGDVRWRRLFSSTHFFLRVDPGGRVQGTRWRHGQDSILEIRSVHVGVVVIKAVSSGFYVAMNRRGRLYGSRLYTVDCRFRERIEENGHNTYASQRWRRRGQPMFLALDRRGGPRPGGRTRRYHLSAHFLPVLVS
dFosB activator = activators of delta FosB homodimer, primary screen, biochemical, fluorescence polarization, TAMRA-CDK5 oligo, single point; purified delta FosB; percent of positive-control signal above neutral wells; 340,000 tested, 0.99% active; activation, % at 25 µM;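 active = mean activation above about 17%, with every replicate also reaching it, limit read from the data, passing the limit was not always enough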
Target sequence (P13346 whole entry, looked up): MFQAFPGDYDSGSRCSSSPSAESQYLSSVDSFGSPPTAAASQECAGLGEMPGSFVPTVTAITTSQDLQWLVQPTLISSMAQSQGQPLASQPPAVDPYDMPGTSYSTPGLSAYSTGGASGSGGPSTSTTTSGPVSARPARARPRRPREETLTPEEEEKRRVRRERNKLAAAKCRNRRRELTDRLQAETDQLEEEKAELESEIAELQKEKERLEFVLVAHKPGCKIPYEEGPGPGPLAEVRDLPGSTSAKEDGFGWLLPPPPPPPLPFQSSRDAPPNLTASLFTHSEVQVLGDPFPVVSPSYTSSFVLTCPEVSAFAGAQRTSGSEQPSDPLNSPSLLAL
PglD DTNB = C. jejuni PglD acetyltransferase inhibitors, primary screen, biochemical, DTNB colorimetric, single point. UDP-N-acetylbacillosamine N-acetyltransferase PglD (Campylobacter jejuni). purified PglD enzyme, DTNB colorimetric CoA detection. inhibition, % at 12.5 µM. 360,000 tested, 0.098% active; in the data active = inhibition above about 16%, passing the limit was not always enough
PvdQ inh = P. aeruginosa PvdQ acylase inhibitors, primary screen, biochemical, fluorescence, plate reader and imaging, single point; purified PvdQ acylase; PvdQ acylase [Pseudomonas aeruginosa LESB58]; inhibition, % at 10 µM; 340,000 tested, 0.063% active; in the data active = inhibition above about 30%, passing the limit was not always enough;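 also: 0% = vehicle neutral wells and 100% = reference inhibitor wells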
CDK5 inh = inhibitors of human CDK5/p35 kinase, primary screen, biochemical, single concentration. inhibition, % at 10 µM. Recombinant CDK5/p35, ADP-Glo luminescence, 60 min. 330,000 tested, 0.01% active;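 active = highest replicate inhibition of at least 50% and at least 75% of replicates reaching 50%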;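 also: plate controls were DMSO neutral control for no effect and GW8510 at 10 µM for full effect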
FGF22 binding-2 = binders of human FGF22 protein, dose response, FGF22 synaptogenesis inhibitor project, biophysical, thermal shift, cherry-pick retest; shares compounds with FGF22 binding-1; recombinant FGF22 thermal shift, SYPRO orange fluorescence; thermal shift activity, °C (ΔTm) at 38 µM; 1,000 tested, 2% active;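 active = fitted rise in melting shift crosses a set limit at or below the top valid dose tested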
TSA no protein = compound-only thermal shift signal without protein, dose response, artefact control for FGF22 binder project, biochemical, cherry-picked samples, RT-PCR instrument. 1,000 tested, 2% active. AC50, µM (doses to about 38 µM). AID 743019, 2013. shares compounds with FGF22 binding-1. compound-only SYPRO orange thermal shift counter-screen, no protein;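 active = rising signal whose fitted curve reaches the 0.54 level within the top valid dose, showing a melting point, actives reach about 13 µM in these data; inactive = the rest, including activity in the opposite direction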; also: value is where the raw curve crosses a fixed level and not half-maximal
* = called active by the depositor; i = inactive; . = not tested or not shown; [ ] = another dose, or the depositor's remark.

SMILES | SIRT5 block | FGF22 binding-1 | dFosB activator | PglD DTNB | PvdQ inh | CDK5 inh | FGF22 binding-2 | TSA no protein
COc1ccc(-c2cc(C(=O)Nc3ccc4c(c3)OCO4)no2)cc1OC | 1.8 | 0.2 | 7.2 | 5.4 | 0.1 | 0.4 | . | .
Cc1ccc(CN2CCNC(=O)C2CC(=O)N(C)C2CCCCC2)cc1 (configuration not stated) | -0.1 | 1.5* | -6.3 | -5.7 | 8.0 | -1.1 | 0.102 | i
COc1ccc(C2C(C(C)=O)=C(O)C(=O)N2CCCn2ccnc2)cc1OC (configuration not stated) | . | . | -8.4 | -1.2 | 8.4 | -1.0 | . | .
COc1ccccc1NC(=O)c1ccc(NC(=O)COC(=O)c2ccc(O)cc2)cc1 | -0.7 | 1.7* | 7.0 | 5.0 | -12.6 | -0.2 | 0.009 | i
O=C(NNC(=O)c1ccccc1O)c1ccc(NS(=O)(=O)c2ccc(F)c(F)c2)cc1 | -6.3 | 1.8* | -6.0 | . | -10.0 | 0.0 | -0.036 | i
CCOC(=O)Nc1ccc(C(=O)Oc2ccccc2)c(O)c1 | -2.9 | 0.2 | -11.5 | -1.1 | -9.1 | 3.9 | . | .
CC(=O)N1[C@H](CO)[C@@H](c2ccccc2)C12CN(C(=O)c1ccccn1)C2 | -7.2 | 1.3* | . | . | . | . | 0.132[42 µM] | i
O=C(COC(=O)C1CC(=O)N(Cc2ccccc2)C1)Nc1cccc([N+](=O)[O-])c1 (configuration not stated) | -7.3 | 0.1 | -7.7 | 0.4 | -10.7 | -0.3 | . | .
COc1cc(NC(=O)C2CCC(CNS(=O)(=O)c3csc(C(N)=O)c3)CC2)cc(OC)c1 (configuration not stated) | 2.2 | 1.8* | -5.1 | -4.3 | -15.3 | . | -0.306 | i
COc1ccc(-c2ccc3c(c2)O[C@H](CN(C)C(C)=O)[C@H](C)CN([C@H](C)CO)S3(=O)=O)cc1 | -1.6 | -0.4 | . | -1.5 | . | . | . | .
COc1ccccc1NC(=O)N[C@@H]1CC[C@H](CCn2cc(-c3ccccc3OC)nn2)O[C@@H]1CO | 6.5 | 1.3* | . | -41.1 | . | . | 0.132 | i
CCOC(=O)c1ccc(S(=O)(=O)Nc2cc(C(=O)O)ccc2Cl)cc1 | -0.6 | 2.2* | -9.0 | . | -4.2 | 1.7 | 0.053 | i
C[C@H](CO)N1C[C@H](C)[C@@H](CN(C)C(=O)Nc2ccc3c(c2)OCO3)Oc2c(NC(=O)c3cnccn3)cccc2C1=O | 2.5 | 6.3* | . | -13.1 | . | . | 0.054[42 µM] | i
COc1ccc2c3c([nH]c2c1)[C@@H](CO)N(C(=O)CN1CCOCC1)CC31CN(C(C)=O)C1 | 1.9 | -0.5 | . | . | . | . | . | .
C/C=C/c1ccc([C@H]2[C@@H](CO)N(CC3CCOCC3)C23CN(C(=O)COC)C3)cc1 | -4.3 | 1.7* | . | . | . | . | 0.184[42 µM] | i
COc1ccc(N2CCN(c3nc4c(c(=O)n(C)c(=O)n4C)n3Cc3ccccc3)CC2)cc1 | . | . | -7.1 | 0.8 | 0.7 | -0.2 | . | .
N#CCSc1n[nH]c2nc3c(c(=O)n12)C1(CCCCC1)Cc1ccccc1-3 | -4.6 | 1.9* | -7.7 | -2.7 | -13.0 | 1.6 | 0.081 | i
CCOC(=O)Cn1c2ccccc2n2nc(CCC(=O)O)c(=O)nc12 | -10.5 | 18.7* | -4.0 | 0.7 | -21.1 | 0.0 | 0.081 | i
O=C(Cn1[nH]c(=O)c2ccccc2c1=O)OCC(=O)c1ccc(F)c(F)c1 | -3.0 | -0.3 | -7.0 | -2.6 | -2.6 | 0.3 | . | .
COc1ccccc1NC(=O)N1C[C@H](O)COC[C@@H]2O[C@H](CC(=O)NCc3ccccc3)CC[C@H]21 | 1.3 | -0.2 | . | -2.1 | . | . | . | .
C[C@H]1CN([C@@H](C)CO)C(=O)c2cc(NC(=O)Cc3ccccc3)ccc2O[C@H]1CN(C)Cc1ccc2c(c1)OCO2 | 2.3 | 3.0* | . | 6.0 | . | . | 0.231 | i
CCC(=O)N[C@H]1CC[C@H](CC(=O)NCc2ccccc2OC)O[C@@H]1CO | -0.5 | 1.1 | . | 0.5 | . | . | . | .
O=C(Nc1ccccc1F)N1CC(=O)N2[C@H](CO)[C@H](c3ccc(C#CC4CC4)cc3)[C@H]2C1 | 1.3 | . | . | . | . | . | . | .
COCC(=O)N1CC2(C1)[C@@H](c1ccccc1)[C@@H](CO)N2C(=O)NC1CCCC1 | . | 1.4* | . | . | . | . | 0.001 | i
COc1ccc(Nc2nnc(-c3ccncc3)s2)cc1Cl | -1.8 | 1.5* | 0.8 | 3.5 | -11.5 | 0.4 | 0.061 | i
SMILES | SIRT5 block | FGF22 binding-1 | dFosB activator | PglD DTNB | PvdQ inh | CDK5 inh | FGF22 binding-2 | TSA no protein
CN(NC1OC(=O)c2ccccc21)c1ncc(C(F)(F)F)cc1Cl (configuration not stated) | -3.8 | 28.0* | -3.9 | 0.9 | -6.0 | 0.6 | 0.003 | i
Cc1cccc(NC(=O)COc2coc(CN3CCc4ccccc4C3)cc2=O)c1 | 0.0 | 7.0* | -11.2 | 2.1 | 5.4 | 0.3 | -0.023 | i
COc1cc(/C=N/NC(=O)CCn2c3ccccc3c3ccccc32)ccc1O | -2.7 | 2.1* | 0.6 | 3.5 | -5.5 | -1.5 | 0.038 | 13µM*
N#C[C@H]1[C@H](c2ccccc2-c2ccccc2F)[C@@H](CO)N1C(=O)C1CCC1 | -3.1 | 1.4* | . | . | . | . | 0.141[42 µM] | i
CO[C@H]1CN(C)C(=O)c2ccc(NS(=O)(=O)c3cccc(F)c3)cc2OC[C@H](C)N(Cc2cc(F)ccc2F)C[C@@H]1C | . | -0.2 | . | 0.7 | . | . | . | .
C[C@H](CO)N1C[C@H](C)[C@@H](CN(C)C(=O)Nc2ccccc2)OCCCC[C@H](C)Oc2ccc(NC(=O)Cc3ccccc3)cc2C1=O | -1.3 | -0.7 | . | 1.0 | . | . | . | .
Cc1cc(C)cc(NC(=O)CN2C(=O)NC(Cc3c[nH]c4ccccc34)C2=O)c1 (configuration not stated) | -0.3 | 1.6* | -9.9 | -3.3 | -4.5 | -0.5 | . | i
Cn1c(Cn2c(=O)sc3ccccc32)nnc1SCC(=O)NCc1ccc2c(c1)OCO2 | . | 0.0 | 7.7 | 1.7 | -8.2 | 0.4 | . | .
C/C=C/c1ccc([C@H]2[C@@H](CO)N(C(=O)CC)C23CN(C(=O)c2ccccc2)C3)cc1 | -0.1 | 1.4* | . | . | . | . | 0.075 | i
CCOc1ccc(/C=N/NC(=O)c2nnn(-c3nonc3N)c2-c2ccc(OCC)cc2)cc1 | -0.1 | 0.5 | 1.3 | -4.6 | 1.4 | 0.2 | . | .
O=C(C[C@@H]1C[C@@H]2c3cc(NC(=O)Nc4ccc(F)cc4)ccc3O[C@@H]2[C@@H](CO)O1)NCC1CC1 | . | 0.0 | . | 2.6 | . | . | . | .
